Measured values from PubChem BioAssay AID1159580 (chemical genetic matrix, 2015).
About 2,000 (36%) of roughly 5,500 compounds were called active. Another 18% or so got no clear call; they are omitted. Rule as the data show it: active = normalized growth mostly below about 0.91 (no sharp cut-off); inconclusive = no clear call, values can overlap the other calls; inactive = mostly above about 0.92. The list shows a part of the results.

Assay: chemical genetic growth profiling, strain panel (AID 1159580);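 also: tested at 20 µM; growth read once vehicle control cultures reached saturation at 30 °C; 1 = growth at the plate median or of vehicle wells; lower values mean less growth of the strain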
Settings: growth OD
[1] = S. cerevisiae deletion strains, locus YAL013W, strain DEP1, hits give low values
[2] = S. cerevisiae deletion strains, locus YBR229C, strain ROT2, hits give low values
[3] = S. cerevisiae deletion strains, locus YCL061C, strain MRC1, hits give low values
[4] = S. cerevisiae deletion strains, locus YDL101C, strain DUN1, hits give low values
[5] = S. cerevisiae deletion strains, locus YDR150W, strain NUM1, hits give low values
[6] = S. cerevisiae deletion strains, locus YEL061C, strain CIN8, hits give low values
[7] = S. cerevisiae deletion strains, locus YGR078C, strain PAC10, hits give low values
[8] = S. cerevisiae deletion strains, locus YHR030C, strain SLT2, hits give low values
[9] = S. cerevisiae deletion strains, locus YHR087W, strain rtc3, hits give low values
[10] = S. cerevisiae deletion strains, locus YJR043C, strain POL32, hits give low values
[11] = S. cerevisiae deletion strains, locus YJR075W, strain HOC1, hits give low values
[12] = S. cerevisiae deletion strains, locus YKL190W, strain CNB1, hits give low values
[13] = S. cerevisiae deletion strains, locus YLR039C, strain RIC1, hits give low values
[14] = S. cerevisiae deletion strains, locus YLR058C, strain SHM2 (second series), hits give low values
[15] = S. cerevisiae deletion strains, locus YLR085C, strain ARP6, hits give low values
[16] = S. cerevisiae deletion strains, locus YLR262C, strain YPT6, hits give low values
[17] = S. cerevisiae deletion strains, locus YML094W, strain GIM5, hits give low values
[18] = S. cerevisiae deletion strains, locus YMR219W, strain ESC1, hits give low values
[19] = S. cerevisiae deletion strains, locus YMR263W, strain SAP30, hits give low values
[20] = S. cerevisiae deletion strains, locus YNL153C, strain GIM3, hits give low values
[21] = S. cerevisiae deletion strains, locus YNL298W, strain CLA4 (second series), hits give low values
[22] = S. cerevisiae deletion strains, locus YNL322C, strain KRE1, hits give low values
[23] = S. cerevisiae deletion strains, locus YNR030W, strain Alg12, hits give low values
[24] = S. cerevisiae deletion strains, locus YOL006C, strain TOP1, hits give low values
[25] = S. cerevisiae deletion strains, locus YPL055C, strain LGE1, hits give low values
[26] = S. cerevisiae deletion strains, locus YPL241C, strain CIN2, hits give low values
[27] = S. cerevisiae deletion strains, locus YPR135W, strain CTF4, hits give low values
[28] = S. cerevisiae strains, strain wild type, hits give low values

Measured: normalized growth

CCOC(=O)C(=CNc1cccc(C#N)c1)C(=O)OCC
inactive: [1] 1.01 | [2] 0.987 | [3] 1 | [4] 1 | S. cerevisiae deletion strains, locus YDL134C, strain PPH21, hits give low values 0.994 | [5] 0.992 | [6] 0.957 | [7] 1.01 | [8] 0.942 | [9] 0.973 | [10] 1.02 | [11] 0.981 | [12] 0.98 | [13] 0.988 | [14] 0.995 | [15] 0.977 | [16] 0.962 | [17] 0.963 | [18] 0.997 | [19] 1.01 | S. cerevisiae deletion strains, locus YNL128W, strain TEP1, hits give low values 1.01 | [20] 1.01 | [21] 0.999 | [22] 0.997 | [23] 1.03 | [24] 0.91 | [25] 0.934 | [26] 1.01 | [27] 1.03 | [28] 0.994

CCOC(=O)C(=CNc1ccccc1N1CCOCC1)C(=O)OCC
active: [15] 0.722 | [27] 0.52
inactive: [1] 0.96 | [2] 0.989 | [3] 0.978 | [4] 0.958 | [5] 0.939 | [6] 1 | [7] 0.963 | S. cerevisiae deletion strains, locus YGR229C, strain SMI1, hits give low values 0.978 | [8] 0.759 | [9] 0.999 | S. cerevisiae deletion strains, locus YJL187C, strain SWE1, hits give low values 0.979 | [10] 0.967 | [11] 0.991 | [12] 0.955 | [13] 0.9 | [14] 0.971 | [16] 0.915 | [17] 0.958 | [18] 0.981 | [19] 0.968 | [20] 0.986 | [21] 0.916 | [22] 0.975 | [23] 0.937 | [24] 0.825 | [25] 0.987 | [26] 0.938

CCOC(=O)C(=CNNC(=O)c1ccccc1-n1cccc1)C(=O)OCC
inactive: [1] 0.993 | [2] 1.01 | [3] 1.01 | [4] 1.03 | [5] 1.01 | [6] 0.955 | [7] 1.01 | [8] 1.01 | [9] 0.974 | [10] 1.01 | [11] 1.01 | [14] 0.994 | [15] 0.996 | [16] 0.912 | [17] 0.997 | [18] 1.01 | [19] 1 | [20] 0.999 | [21] 1.01 | [22] 0.981 | [23] 1.02 | [24] 0.986 | [25] 0.975 | [26] 1.04 | [27] 1.04 | [28] 0.935
